# Assay results taken from PubChem BioAssay AID652257 (The Scripps Research Institute Molecular Screening Center, 2013).
# In all, about 370,000 compounds went through this assay and about 4,800 (1.3%) were called active. This is one part of a sample in which actives are shown more often than they occur. A number with no mark means an inactive call.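 The calls were made as follows: active = inhibition above about 21% made by adding two undisclosed values (limit read from the data); inactive = the rest.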
# Target: Protein arginine N-methyltransferase 1 (Homo sapiens) (UniProt Q99873)
# Sequence (Q99873 whole entry, looked up): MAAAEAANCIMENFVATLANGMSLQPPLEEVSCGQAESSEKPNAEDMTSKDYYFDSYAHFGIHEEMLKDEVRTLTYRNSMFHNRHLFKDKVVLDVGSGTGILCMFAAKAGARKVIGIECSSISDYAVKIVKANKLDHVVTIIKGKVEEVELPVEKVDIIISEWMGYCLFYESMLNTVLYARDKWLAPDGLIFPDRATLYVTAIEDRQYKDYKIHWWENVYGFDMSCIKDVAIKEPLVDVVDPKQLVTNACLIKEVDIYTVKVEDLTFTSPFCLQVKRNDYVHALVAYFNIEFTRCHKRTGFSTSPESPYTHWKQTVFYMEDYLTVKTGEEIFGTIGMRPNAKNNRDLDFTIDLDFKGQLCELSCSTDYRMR
# Test: human PRMT1 activity-probe blockers – biochemical, fluorescence polarization, primary screen (AID 652257)
# Conditions: recombinant PRMT1, activity-based probe fluorescence polarization; at 2.79 µM; active compounds read high
row,Compound,inhibition
1,CC(=O)NC(CC(=O)O)c1ccc(F)cc1 (configuration not stated),0.13%
2,N#Cc1ccccc1S(=O)(=O)N1CCN(Cc2c(O)ccc3ccccc23)CC1,34.5% (active)
3,Cc1ccc(Cn2c(C)nc3c(c2=O)c2nc4ccccc4nc2n3Cc2ccco2)cc1,24.6% (active)
4,CC(C)(C)C(=O)NCCCNc1ccc([N+](=O)[O-])cc1,9.07%
5,O=C(CSc1nncs1)NC1CCCc2ccccc21 (configuration not stated),2.99%
6,CN(C)C(CNC(=O)c1cccc(S(=O)(=O)N2CCc3ccccc3C2)c1)c1ccccc1 (configuration not stated),2.65%
7,CC(=O)N(O)CCCCCNC(=O)CCC(=O)N(O)CCCCCNC(=O)CCC(=O)N(O)CCCCCNC(=O)CCC(=O)O,-4.14%
8,CCOC(=O)c1ccn(-c2nc(-c3ccco3)cc(C(F)(F)F)n2)n1,3.19%
9,COC(=O)C[C@@H]1CC[C@@H]2[C@@H](COc3ccc(NC(=O)Nc4ccc(F)c(F)c4)cc3C(=O)N2C)O1,-0.15%
10,O=C(CN1CCN(c2cccc(Cl)c2)CC1)Nc1ccc(S(=O)(=O)N2CCOCC2)cc1,1.21%
11,O=C(NCC1COc2ccccc2O1)c1ccc(NC(=O)c2cc(F)ccc2F)cc1 (configuration not stated),4.4%
12,Cc1ccccc1CS(=O)(=O)Cc1ccc(C(=O)Nc2ccc(Cl)cc2)o1,5.39%
13,COc1cccc(N2CCN(C3CC(=O)N(c4ccc(Cl)cc4)C3=O)CC2)c1 (configuration not stated),17%
14,CC(NC(=O)Nc1ccccc1)C(c1cccs1)N1CCN(c2ccccc2)CC1 (configuration not stated),0.36%
15,CN(C)c1ccc(NC(=O)NC2CCCCN(Cc3ccc(Cl)cc3)C2=O)cc1 (configuration not stated),4.83%
16,CC1CN(/C=C/C(=O)C(F)(F)F)CC(C)O1 (configuration not stated),-0.81%
17,CN(C)S(=O)(=O)c1cccc(C(=O)N/N=C\c2ccco2)c1,-2.34%
18,COc1ccccc1S(=O)(=O)c1c(C)cc(C)[nH]c1=O,-5.06%
19,O=C(CNS(=O)(=O)c1ccccc1F)N1CCN(c2ccccn2)CC1,2.96%
20,COc1ccc(C2CC(c3cccs3)=Nc3ccccc3S2)cc1OC (configuration not stated),63.7% (active)
21,CN(C)c1ccc(N/C=C/C(=O)C(F)(F)F)cc1,36.9% (active)
22,Cc1cccc(N2CCN(C(=O)c3cc4c(=O)[nH]c5ccccc5c4n3C)CC2)c1C,-1.76%
23,COC(CNC(=O)[C@H](Cc1ccccc1)NC1(C(=O)NC2CCCCC2)CCCCC1)OC,-5.82%

row,Compound,inhibition
1,CN1[C@H](Cc2ccccc2)COc2cccc(N3CCSCC3)c2S1(=O)=O,6.45%
2,Clc1cccc2c1C1CC2CCN1Cc1ccccc1 (configuration not stated),-1.44%
3,COc1ccc(/C=C2/S/C(=N/N=C3\CC4CCC3(C)C4(C)C)NC2=O)cc1 (configuration not stated),-3.61%
4,COc1ccc(OCc2n[nH]c(=S)n2N)cc1,4.04%
5,Cc1ccc(-c2nn(-c3ccccc3)cc2/C=C2\SC(=S)N(CCCCCC(=O)O)C2=O)o1,78.2% (active)
6,Cc1ccc(-n2c(SCC(=O)Nc3ccc(S(=O)(=O)Nc4nccs4)cc3)nnc2-c2ccccn2)cc1,-1.31%
7,Cc1ccc(NC(=O)Cc2cccc(F)c2)c(S(=O)(=O)N2CCOCC2)c1,0.91%
8,COC(=O)N1Cc2ccnnc2CC1c1ccccc1Br (configuration not stated),-1.59%
9,CCC(c1nnnn1Cc1ccco1)N(CCc1ccccc1)Cc1cc2ccc(OC)cc2[nH]c1=O (configuration not stated),44.2% (active)
10,Cc1ccc(NC(=O)c2cc(-c3ccc(C)o3)nc3ccccc23)nc1,47.4% (active)
11,COC(=O)c1c(C)oc2ccc(N(C(=O)Oc3ccccc3)S(=O)(=O)c3ccccc3)cc12,1.53%
12,Cc1ccccc1CN1C[C@@H]2C[C@@H](c3ccc4nsnc4c3)N3CCC[C@@]23C1=O,1.62%
13,Cc1ccc(-n2c(COc3ccccc3)nnc2SCC(=O)Nc2ccc3c(c2)OCCO3)cc1,1.77%
14,O=C(CN1CCN(c2ccc(O)cc2)CC1)Nc1ccc(-c2ccccc2)cc1,21.2% (active)
15,O=C(NC(Cc1c[nH]c2ccccc12)C(=O)O)/C(=C/c1ccco1)NC(=O)c1ccccc1 (configuration not stated),25.5% (active)
16,COc1ccc(N(C)C(=O)C2CCN(S(=O)(=O)c3cccc4nsnc34)CC2)cc1,-1.3%
17,CSc1ccccc1NC(=O)CN(C)CC(=O)Nc1ccc(Cl)cc1[N+](=O)[O-],-1.57%
18,O=C(NC(=S)Nc1cccc(-c2ccc(CO)o2)c1)c1cccs1,21.4% (active)
19,CCOC(=O)Cc1csc(SCC(=O)Nc2ccc(C)cc2F)n1,1.96%
20,O=C(c1ccccc1)c1ccc(-c2ccccc2C(=O)NC2CCCCN(Cc3ccc(Cl)cc3)C2=O)cc1 (configuration not stated),-3.72%
21,CCc1c(O)nc(SCC(=O)Nc2ccccc2)n(C(C)CC)c1=O (configuration not stated),17%
22,O=C(O)C(CCc1ccccn1)c1ccccc1 (configuration not stated),0.25%
23,CCOC(=O)c1cnc(SCC(=O)Nc2ccccc2C(=O)OC)nc1N,-1.74%

row,Compound,inhibition
1,CCCCCN1CCCCC(NC(=O)C(C)CCC)C1=O (configuration not stated),3.28%
2,CCn1c(=O)n2n(c1=O)[C@@]1(C=C3CCCC[C@H]32)N=C(NC(=O)c2ccccc2)N(Cc2ccccc2)[C@H]1Cc1ccccc1,-0.64%
3,O=C(CSc1nnc(-c2ccccn2)n1-c1ccc(Cl)cc1)Nc1ccccc1-c1ccccc1,0.72%
4,CSc1ncnc2c1ncn2CC(=O)C1CCC2C3CCC4=CC(=O)CCC4(C)C3CCC12C (configuration not stated),0.25%
5,Cc1cc2nc3c(=O)n(Cc4ccccc4)c(=O)[nH]c3nc2cc1N,142% (active)
6,NC(=O)c1ncn([C@@H]2O[C@H](CNCc3cnc(N4CCOCC4)s3)[C@@H](O)[C@H]2O)n1,-0.65%
7,NNC(=O)c1oc2nc(-c3ccccc3)cc(-c3ccco3)c2c1N,-3.39%
8,O=C(NCCCN1CCN(c2ccc(F)cc2)CC1)Nc1ccc([N+](=O)[O-])cc1,-0.66%
9,COc1cc(NC(=O)C2=CC(c3ccco3)=NS(=O)(=O)N2C)cc(OC)c1OC,1.92%
10,Cc1ccc(/C=C/C(=O)Nc2cc(S(=O)(=O)N3CCCCCC3)ccc2OCC(F)(F)F)o1,24.7% (active)
11,COC(=O)c1ccccc1SC1CC(=O)N(c2cccc(C)c2)C1=O (configuration not stated),57.3% (active)
12,CN(C(=O)COC(=O)c1cc(-c2ccco2)nc2ccccc12)C1CCS(=O)(=O)C1 (configuration not stated),21.6% (active)
13,CCOC(=O)[C@@]12CN(C(=O)OC(C)(C)C)CC=C1N(Cc1ccc(OC)cc1)C(=O)[C@H]2CC(=O)NCc1ccc(OC)c(OC)c1,-3.24%
14,CC1CCc2c(nc3ncnn3c2Nc2ccc(OC(F)(F)F)cc2)C1 (configuration not stated),0.92%
15,COc1ccc(Cl)cc1C(=O)NNC(=S)NC(=O)/C=C/c1ccco1,-3.9%
16,Cc1ccc(S(=O)(=O)N2CCN(C)CC2)cc1C(=O)NC1CCCCC1,3.5%
17,CC(C)[C@@H](NC(=O)OC(C)(C)C)C(=O)NCC1CCC(C(=O)N[C@@H](Cc2ccccc2)C(=O)O)CC1 (some centres not stated),2.79%
18,C=C(C)C1CC23C(=O)C4(C(=O)c5ccccc5)C[C@@]5(C)CCC(CC2C1(C)C)(C4=O)C35OC (some centres not stated),3.86%
19,O=C(Nc1ccc(Cl)cc1)Nc1ccc(Oc2cccnc2)nc1,1.37%
20,COc1ccc(CCN2CNc3c(c(=O)n(C)c(=O)n3C)C2)cc1OC,5.09%
21,O=C(CSc1nnc(-c2ccccc2)n1Cc1ccco1)Nc1ccccc1-c1ccccc1,12.6%
22,CCN(CC(=O)Nc1ccc(OC)cc1)C(=O)c1ccc(Cl)c(S(=O)(=O)N2CCCC2)c1,-2.9%
23,CC(=O)N(c1ccc2oc(=O)sc2c1)S(=O)(=O)c1ccc(C)cc1,86% (active)

row,Compound,inhibition
1,CCOC(=O)N1CCN(C(c2ccnc3ccccc23)c2nnnn2-c2c(C)cccc2C)CC1 (configuration not stated),-3.34%
2,COc1cccc(CNC(=O)C2CCCN(c3nc4ccccc4o3)C2)c1OC (configuration not stated),-1.5%
3,c1ccc(Cc2c(-c3ccco3)nc3c4ccccc4ccn23)cc1,26.2% (active)
4,C=C1c2c(Cl)ccc(O)c2C(O)=C2C(=O)[C@]3(O)C(O)=C(C(N)=O)C(=O)[C@@H](N(C)C)[C@@H]3[C@@H](O)C12 (some centres not stated),44.5% (active)
5,CCc1ccccc1NC(=O)CSc1nnc(-c2cccs2)o1,-1.47%
6,C=CS(=O)(=O)N(Cc1nnn(Cc2ccccc2)c1Br)[C@H](C(=O)OC)C(C)C,-6.2%
7,C=CCC(NCc1ccco1)c1ccc(OC)cc1 (configuration not stated),-0.85%
8,CCOc1cnc(C(=O)NNC(=O)c2ccccc2Br)o1,0.46%
9,Cc1ccc(NCc2n[nH]c(=S)n2-c2ccccc2)cc1Cl,15.4%
10,N#CCC(=O)N/N=C/c1ccc(SCC(=O)Nc2ccccc2)o1,4.99%
11,Cc1cc(NC(=O)c2ccccc2C)no1,-1.67%
12,COc1cc2c(=O)n(C)c3ccccc3c2cc1OC,0.5%
13,NC(=O)NC(=O)CSc1nc2cc([N+](=O)[O-])ccc2n1-c1cccc(C(F)(F)F)c1,-3.17%
14,CCC(C)c1ccc(NC(=S)N2CCCC2)cc1 (configuration not stated),2.33%
15,Cc1ccc(-n2c(SCC(=O)Nc3cccc4ccccc34)nnc2-c2ccccn2)cc1,-1.87%
16,Cc1ccc(NC2(C#N)C(=O)Nc3ccccc32)cc1 (configuration not stated),-2.14%
17,CC(=NNC(=S)N1CCCCCC1)c1ccccn1,25.4% (active)
18,CCc1ccc(-n2c(=S)sc3c(=O)n(-c4ccccc4OC)c(=S)[nH]c32)cc1,84.4% (active)
19,Cc1c(C(C)CCCO)oc(=O)c2c1Oc1c(C)c(C(C)C[C@@H](C)O)oc(=O)c1C2 (some centres not stated),1.8%
20,COC1=CC(=O)OC(c2ccc(OC)cc2)C1 (configuration not stated),-1.99%
21,COc1ccccc1-c1nnc(NC(=O)c2ccc3ncsc3c2)o1,9.47%
22,O=C(NC1CCC1)c1ccc(C#Cc2cccc(F)c2)c[n+]1[O-],-4.9%
23,CC1CCN(C(=O)C2CCN(S(=O)(=O)N3CCC4(CC3)OCCO4)CC2)CC1,-2.98%
